Columns and labels:
Type in all cases: functional
[1] = molecular target: Solute carrier family 2, facilitated glucose transporter member 1 (Homo sapiens) (UniProt P11166); assay: ST_JUDE_LEISH: Cytotoxicity at 2uM final concentration against transgenic Leishmania Mexicana promastigotes LmGLUT1 that are glucose transport deficient and complemented with the human glucose transporter GLUT1. Activity is measured by DNA content using SYBR green in vitro
[2] = molecular target: Hexose transporter 1 (Plasmodium falciparum) (UniProt O97467); assay: ST_JUDE_LEISH: Cytotoxicity at 2uM final concentration against transgenic Leishmania Mexicana promastigotes LmPfHT that are glucose transport deficient and complemented with the Plasmodium falciparum hexose transporter. Activity is measured by DNA content using SYBR green in vitro
[3] = molecular target: Glucose transporter (Leishmania mexicana) (UniProt O61059); assay: ST_JUDE_LEISH: Cytotoxicity at 2uM final concentration against transgenic Leishmania Mexicana promastigotes LmGT2 that are glucose transport deficient and complemented with the L. Mexicana glucose transporter 2. Activity is measured by DNA content using SYBR green in vitro

Sequence of Solute carrier family 2, facilitated glucose transporter member 1 (Homo sapiens) (P11166 whole entry): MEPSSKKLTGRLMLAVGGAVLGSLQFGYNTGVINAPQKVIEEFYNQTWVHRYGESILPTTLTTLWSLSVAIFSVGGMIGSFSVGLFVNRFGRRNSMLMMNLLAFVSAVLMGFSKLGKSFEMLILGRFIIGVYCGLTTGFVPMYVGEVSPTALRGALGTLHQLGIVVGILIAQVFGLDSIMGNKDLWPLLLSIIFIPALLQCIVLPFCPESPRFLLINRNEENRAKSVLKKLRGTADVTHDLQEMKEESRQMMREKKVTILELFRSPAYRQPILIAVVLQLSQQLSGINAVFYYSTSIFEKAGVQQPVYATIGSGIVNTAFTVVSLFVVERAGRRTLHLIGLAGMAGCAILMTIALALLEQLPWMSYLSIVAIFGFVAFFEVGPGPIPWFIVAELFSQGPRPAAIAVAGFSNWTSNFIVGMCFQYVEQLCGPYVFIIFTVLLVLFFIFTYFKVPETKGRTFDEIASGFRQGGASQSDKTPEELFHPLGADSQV

Structure (SMILES) | inhibition [1] | inhibition [2] | inhibition [3]
COc1ccccc1CNC(=O)c1cc(OC)c(OC)cc1NC(=O)c1cccs1 | 10.5% | 6% | 4.4%
O=c1cc(NCCCNCc2scc(I)c2I)[nH]c2ccccc12 | 4.34% | 5.49% | 4%
c1ccc(-c2ccc(-c3csc(Nc4ccncc4)n3)cc2)cc1 | 0.44% | 1.9% | 1.13%
CC(C)=CCN1CCC(C(=O)Nc2ccc(-c3nc4ccccc4[nH]3)cc2)CC1 | 5.64% | 5.1% | 6.97%
CC1CCc2c(C(=O)Nc3c(F)cc(F)cc3Br)csc2C1 (stereo not drawn) | -0.18% | 0.02% | -0.61%
O=[N+]([O-])c1ccc2nccnc2c1 | 6.19% | 5.71% | 6.9%

From ChEMBL document CHEMBL3433997, “St. Jude Leishmania screening dataset” (2016)
